YopH inh: YopH tyrosine phosphatase inhibitors, primary screen, biochemical, fluorescence Ex485/Em525; YopH tyrosine phosphatase [Yersinia enterocolitica]; inhibition, % (no concentration beside the values); 140,000 compounds, 0.16% hits; in the data active = inhibition above about 50%
RmlC RmlD mix: RmlC and RmlD coupled enzyme inhibitors, primary screen, biochemical, 384-well, compound mixtures, retest | RmlC/RmlD coupled enzyme inhibition, 384-well mixture HTS | inhibition, % at 5.5 µM | 110,000 compounds, 0.39% hits; in the data active = inhibition above about 30%, passing the limit was not always enough
RmlCD artifact: counter-screen for RmlC/RmlD inhibitors: fluorescence artifact, dose response, artefact control, biochemical. RmlC/RmlD assay fluorescence artifact counter-screen. 360 compounds, 96% hits. calls only. shares compounds with RmlC RmlD mix; call rule not given here;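 also: compound alone with no enzyme and no substrates present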
Each line names hits and unclear results; the compound was inactive in the other large screens (follow-up assays come after a bar, where shown). In the library only some 0.41% were active in any assay of this set; here they are far more common.

CCOC(=O)c1nn(-c2ccccc2)c(C#N)c1NC(=O)c1nn(CC)cc1Br	none
CC1=CC(c2ccccc2)n2nc(NS(=O)(=O)c3ccc(C)cc3)nc2N1 (stereo unspecified)	RmlC RmlD mix 54 | RmlCD artifact active
CN1C(=O)c2ccc(N(C)C)cc2C1=O	none
COc1cc(-c2nc3ccccn3c2/N=C/c2cc(OC)c(OC)c(OC)c2)ccc1O	RmlC RmlD mix 44 | RmlCD artifact active
C#Cc1ccc([C@@H]2C=C(C(=O)NCc3ccccc3)O[C@H](OCCCCO)C2)cc1	none (no result: YopH inh)
C/C(=N\NC(=O)c1ccc([N+](=O)[O-])c(C)c1)c1ccccc1Cl	none (no result: RmlC RmlD mix)
CC1=CC(c2ccc(Cl)cc2)n2nc(NS(=O)(=O)c3ccc(C)cc3)nc2N1 (stereo unspecified)	none
CC1=NN(C(=O)Cn2nc([N+](=O)[O-])c(Br)c2C)C(O)(C(F)(F)F)C1 (stereo unspecified)	none (no result: RmlC RmlD mix)
CC(Oc1ccc2oc(-c3ccccc3)c(C(=O)O)c2c1)C(=O)O (stereo unspecified)	RmlC RmlD mix 58 | RmlCD artifact active
COCCn1c(=NC(=O)c2cc3ccccc3oc2=O)sc2cc(S(N)(=O)=O)ccc21	none (no result: RmlC RmlD mix)
Cc1cc(OC(C)C(=O)N/N=C/CC(C)c2ccccc2)ccc1Cl (stereo unspecified)	none
CCOC(=O)N/N=C/c1ccc(N(CC)CC)cc1O	none (no result: RmlC RmlD mix)
CN(C(=O)c1cccnc1)c1nnc(-c2ccccn2)s1	RmlC RmlD mix 42 | RmlCD artifact active
O=C(Nc1cccc(-c2cn3cccnc3n2)c1)c1ccco1	none
CCNC(=S)N(Cc1ccccc1)Cc1nc2ccccc2c(=O)[nH]1	none (no result: RmlC RmlD mix)
COc1ccc(C(=O)N/N=C/c2ccc3cccc(OCc4ccccc4)c3n2)cc1	none | RmlCD artifact inactive
O=C(/C(=C(\[O-])c1ccccc1)[n+]1ccc2ccccc2c1)c1ccc(Cl)cc1	none (no result: RmlC RmlD mix)
COc1cc2c(cc1OC)-c1cc(OCCN3CCOCC3)nc(=O)n1CC2	RmlC RmlD mix 61 | RmlCD artifact active
Cc1cc2c(C)c(C)c(=O)[nH]c2cc1N	RmlC RmlD mix 45 | RmlCD artifact active
CCN(CC)C(=O)c1cc2c(=O)n3ccccc3nc2s1	none
CCOC(=O)c1cc2c(=O)n3cccc(C)c3nc2n(C)c1=N	none (no result: RmlC RmlD mix)
COc1ccccc1N=c1oc2cc(O)ccc2cc1C(N)=O	RmlC RmlD mix 40 | RmlCD artifact active
CN(C)c1ccc(-c2nc3ccccn3c2/N=C/c2ccc(Br)cc2)cc1	none (no result: RmlC RmlD mix)
CCOC(=O)c1sc2ccc(S(=O)(=O)N3CC(C)CC(C)C3)cc2c1N (stereo unspecified)	none (no result: RmlC RmlD mix)
COCCN(CCOC)C(=O)c1cc2c(=O)n3ccccc3nc2s1	RmlC RmlD mix 115 | RmlCD artifact active
CCCC(=O)Nc1cc(-c2cn3cccnc3n2)ccc1OC	none
COCCCn1c(=N)c(C(=O)NCC2CCCO2)cc2c(=O)n3cccc(C)c3nc21 (stereo unspecified)	none (no result: RmlC RmlD mix)
O=C(Nc1ccccc1Cl)c1ccccc1Cc1ccccc1	none (no result: RmlC RmlD mix)
COc1cc2c(cc1OC)CN(C(=S)Nc1c(C)cccc1C)CC2	none (no result: RmlC RmlD mix)
CCOC(=O)c1cc(C(=O)OCC)c2ccccn2c1=O	RmlC RmlD mix 71 | RmlCD artifact active
O=C(Nc1cccc(-c2cn3cccnc3n2)c1)c1ccc(Br)o1	RmlC RmlD mix 55 | RmlCD artifact active
CN(C(=O)c1cccnc1)c1nnc(-c2cnccn2)s1	none
COc1ccc(NC(=O)/C(=C\c2cccnc2)NC(=O)c2cccs2)cc1	none (no result: RmlC RmlD mix)
O=C1c2ccccc2C(=O)N1CSc1nnc2c3ccccc3n(CCc3ccccc3)c2n1	none
CCNc1cc2n(c(=O)n1)CCc1cc(OC)c(OC)cc1-2	none
CCOc1cc(NC(=O)c2ccco2)c(OCC)cc1NC(=O)c1cc(OC)c(OC)c(OC)c1	RmlC RmlD mix active | RmlCD artifact active
Cc1cc(C)c2[nH]c(=O)c(=O)[nH]c2c1	none
COc1ccc2nc(-c3ccc(N)cc3)[nH]c2c1	none
CC1CC(C)CN(c2ccc([N+](=O)[O-])cc2-c2nn[nH]n2)C1 (stereo unspecified)	none (no result: RmlC RmlD mix)
CCCc1c(C)c(C#N)c2nc3ccccc3n2c1NCCCN1CCOCC1	none
COC(=O)c1cc(C(C)=O)n2ccccc12	none
COCCCn1c(=O)/c(=C\c2ccc(OC(F)F)c(OC)c2)s/c1=C(/C#N)C(=O)NCCOC	none (no result: YopH inh, RmlC RmlD mix) | RmlCD artifact inactive
COCCNC(=O)c1c(N)n(-c2ccccc2)c2nc3ccccc3nc12	none (no result: RmlC RmlD mix)
Cc1ccc(-c2cn3cccnc3n2)cc1NC(=O)c1ccc(Br)o1	RmlC RmlD mix 70 | RmlCD artifact active
CSc1ccc(-c2c(C#N)c(N)nc3c2CCCC3)cc1	RmlC RmlD mix 33 | RmlCD artifact active
COc1cc2[nH]c(=O)n(CCC(=O)N3CC=C(c4ccccc4)CC3)c(=O)c2cc1OC	none
COc1ccc(C#Cc2c(-c3ccsc3)oc3ccc(-c4cc(OC)c(OC)c(OC)c4)cc23)cc1	RmlC RmlD mix 60 (no result: YopH inh) | RmlCD artifact active
CCOC(=O)c1sc2nc(C(C)C)c3c(c2c1N)CC(C)(C)OC3	none

Screens deposited in PubChem BioAssay by several laboratories.
